# High-throughput results as filed in PubChem BioAssay.
# PK Bst: Pyruvate Kinase | purified pyruvate kinase, luminescence ATP production; ribose 5-phosphate activator present at AC10 | Potency, µM | actives 1.2% (n = 51,000) | AID 361, 2006; in the data active = potency below about 11 µM; inconclusive = mostly about 12 µM to 25 µM;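 the screen sought inhibitors and activators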;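 note: scaled between full activation by ribose 5 phosphate and full inhibition by luteolin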
# TSHR agonist: qHTS Assay for Agonists of the Thyroid Stimulating Hormone Receptor | actives 0.48% (n = 73,000) | AID 926, 2007 | Potency, µM (titrated, usually from 57.1 µM), for inactives: top-dose activation, actives largely listed as activators | HEK293-CNG-TSHR cells (CNG channel as cAMP sensor), membrane potential dye, cAMP; active = well fitted activation curve with a large enough effect in the main read-out, with a control signal flat, not every such curve was filed as active; inconclusive = small, poorly fitted or top-dose-only effect, or a change in a side signal; inactive = no such curve, though single readings can be large or run the other way; % of control where 0% means no effect;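 note: the control signal comes from parental cells without the receptor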
#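 HEK 293 cells stably expressing TSHR and a modified CNG channel, with CNG-only parental cells as counterscreen, were preloaded 60 min at room temperature with membrane potential dye containing 100 uM RO 20-1724. Compound exposure was 30 min, and depolarization was read as fluorescence at 590 nm.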
# USP2a inhib: qHTS Assay for Inhibitors of Ubiquitin-specific Protease USP2a; Ubiquitin carboxyl-terminal hydrolase 2 (Homo sapiens), O75604; USP2a enzymatic assay, qHTS inhibition; Potency, µM (top dose mostly 38.3 µM), for the others: top-dose activity change, negative = inhibition, actives largely listed as inhibitors; actives 0.1% (n = 60,000); note: nearly all actives have a fitted effect of over 60% in size
# Target sequence (O75604 whole entry, looked up): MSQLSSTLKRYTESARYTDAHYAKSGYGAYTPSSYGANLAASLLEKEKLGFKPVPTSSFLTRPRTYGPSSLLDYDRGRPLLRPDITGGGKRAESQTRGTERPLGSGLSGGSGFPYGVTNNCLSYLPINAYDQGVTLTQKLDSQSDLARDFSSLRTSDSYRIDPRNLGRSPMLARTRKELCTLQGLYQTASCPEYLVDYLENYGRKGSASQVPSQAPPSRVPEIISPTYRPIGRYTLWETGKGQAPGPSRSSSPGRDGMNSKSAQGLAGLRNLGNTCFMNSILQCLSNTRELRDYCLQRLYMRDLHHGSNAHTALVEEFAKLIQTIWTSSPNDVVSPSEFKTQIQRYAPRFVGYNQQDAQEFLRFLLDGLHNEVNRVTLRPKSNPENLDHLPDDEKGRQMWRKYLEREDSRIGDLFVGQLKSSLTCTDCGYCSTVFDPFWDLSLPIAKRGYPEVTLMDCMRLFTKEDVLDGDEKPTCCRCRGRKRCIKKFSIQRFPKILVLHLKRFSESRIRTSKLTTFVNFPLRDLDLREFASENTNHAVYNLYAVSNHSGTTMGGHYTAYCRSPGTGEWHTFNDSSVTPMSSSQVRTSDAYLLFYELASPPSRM
#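 Coupled readout: USP2-cleaved Ub-PLA2 (20nM final) turns over NBD C6-HPC (20uM final), Ex 460nm/Em 535nm after 2.5 h, time-zero read flagging artifacts. Enzyme (20nM final, pH 8.0 Tris) given 30 min RT with compound first; NEM defines full inhibition.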
# UbGFP stabilizer: Ubiquitin-GFP Assay. Ubiquitin-GFP reporter cells, proteasome inhibition, GFP fluorescence; response scale: untreated = 0%, 10 µM MG-132 = 100%. Potency, µM (titrated, usually from 45.9 µM), without a hit: at the highest dose activation (GFP accumulation), most hits filed as activators. 67,000 tested, under 10 active. AID 526, 2006; active = well fitted activation curve with a large enough effect, not every such curve was filed as active; inconclusive = small, poorly fitted or top-dose-only effect, or another doubt; inactive = no such curve, though single readings can be large or run the other way
#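 U2OS cells expressing ubiquitin(G76V)-GFP, seeded overnight in 0.5% FBS medium, then treated 4 hr at 37 C across 46 uM to 2.9 nM. GFP-positive cells counted by laser cytometry (488 ex/515 em); %activity scaled between basal and 10 uM MG-132.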
# HEK293 cAMP ctrl: qHTS Assay for Agonists of the Thyroid Stimulating Hormone Receptor: Activators of Intracellular cAMP Concentrations in Parental HEK 293. parental HEK293 CNG cAMP sensor, membrane potential fluorescence. AID 938, 2007. actives 2.5% (n = 73,000). Potency, µM (highest dose often 57.1 µM), inactives show at the highest dose activation, usual class: activators; note: % of control where 0% means no effect; nearly all actives have a fitted effect of over 55% in size
#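 Parental HEK 293 cells stably expressing a cAMP-gated CNG channel were loaded with membrane potential dye containing 100 uM RO 20-1724 for 60 min. Compound added for 30 min; depolarization read as fluorescence intensity at 590 nm.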
# GBA mod: Glucocerebrosidase; Lysosomal acid glucosylceramidase (Homo sapiens), P04062; purified enzyme, resorufin glucoside fluorescence (screen aimed at inhibitors), 20 min; Potency, µM; actives 1.1% (n = 48,000); in the data active = potency below about 15 µM; inconclusive = mostly about 16 µM to 33 µM;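 note: the screen sought inhibitors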
#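 Normal human glucocerebrosidase (0.2 nM final) was assayed with resorufin β-D-glucopyranoside (30 uM final) in 50mM citric acid/KH2PO4, 10mM sodium taurocholate, 0.01% tween-20, pH 5.9. Compounds were titrated; fluorescence (Ex 548, Em 600) read after 20 min at RT.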
# * = called active by the depositor; i = inactive; ? = inconclusive; nt = no result given; [ ] = dose if it differs, or a comment. Compounds with a hit are over-represented: about 4.1% of the library has one in this group of screens. Unless noted, calls come from the whole dose curve; as a rule, active = well fitted curve in the direction sought with a large enough effect; inconclusive = small, poorly fitted or top-dose-only effect, or another doubt; inactive = no such curve, though single readings can be large; an effect the other way counts as inactive or inconclusive. Potency is the fitted concentration of half-maximal effect.
SMILES,PK Bst,TSHR agonist,USP2a inhib,UbGFP stabilizer,HEK293 cAMP ctrl,GBA mod
O=C(c1ccncc1)N1CCC2(CCCN(c3ccncc3)C2)CC1,nt,-1.7%,16.3%,-3.2%,-0.8%,nt
COc1ccc(-c2nc3cnc(N4CCN(C)CC4)nc3n(CCc3ccccc3)c2=O)cc1,nt,6.6%,173.8%,?,-4.0%,nt
O=C1C(Cl)=C(NCCCN2CCOCC2)C(=O)N1CCc1ccccc1,>57,1.3%,-5.5%,1.7%,7.6%,11.3*
O=C(Oc1ccccc1)N1CCC2(CC1)CCN(c1ccccn1)CC2,nt,?,-21.8%,3.1%,12.6µM*,nt
N#CC1=C(N)N(c2ccccc2)C2=C(C(=O)CCC2)C1c1ccsc1 (centres undefined),>57,-6.8%[11.4 µM],8.0%,-2.6%,-1.5%,14.9*
O=C(O)c1ccc(C(=O)O)c(C(=O)Nc2ccc3c(c2)Cc2ccccc2-3)c1,nt,3.3%[11.4 µM],nt,1.3%[9.17 µM],-7.3%[11.4 µM],nt
O=C(O)CC(NC(=O)c1ccccc1NC(=O)c1ccccc1)C(=O)O (centres undefined),nt,4.6%,-4.1%,0.9%,5.2%,nt
O=C(CN1CCN(S(=O)(=O)c2cc(Cl)ccc2Cl)CC1)Nc1ccc2c(c1)OCCO2,4.74*,nt,24.8%,-7.2%,26.9%,?
CSCSC1=C(C#N)C(c2ccc(Cl)cc2)C(C(C)=O)=C(C)N1 (centres undefined),nt,?,-7.7%,-4.2%,25.1µM*,nt
CN1CCN(c2nc(C(N)=O)cc(-c3ccccc3)n2)CC1,10.6*,nt,nt,nt,nt,nt
O=C(Nc1cccc(C(F)(F)F)c1)C1CCCN(c2ncccn2)C1 (centres undefined),>57,?,43.4%,-3.0%,25.1µM*,nt
CCSC1(SCC)N=C(N)C2(C#N)C(c3ccccc3)NC(C)=C(C)C12C#N (centres undefined),>57,25.1µM*,-3.9%,-1.6%,12.0%,>76.9
CCN1C(=S)SC(=O)C1=C1C=C(C)N(CCO)C(C)=C1,nt,0.8%,-9.8%,-6.2%,3.7%[2.29 µM],>76.9
CCCn1c(=O)c2ccccc2n2c(SCCOc3ccccc3)nnc12,nt,?,1.8%,2.8%,10µM*,>76.9
COc1ccc2c(c1)c(=O)c(Br)c(C)n2Cc1ccccc1,nt,?,-16.4%,-3.7%,31.6µM*,nt
COc1ccccc1Nc1nc(N)nc(CN2CCC(Cc3ccccc3)CC2)n1,>57,-9.7%,33.8%,-5.0%,2.7%,0.928*
Cc1sc(NC(=O)c2ccccc2)c(C(=O)N2CCN(C)CC2)c1C,>57,-1.7%,3.7%,-2.4%,10.4%,11.8*
COc1ccc(-c2nc3cnc(N4CCN(C)CC4)nc3n(-c3ccc(OC)cc3)c2=O)cc1,nt,3.5%,?,2.0%,-28.1%,nt
N#Cc1nc(COc2ccc(F)cc2)oc1NCCCn1ccnc1,>57,nt,-2.2%,1.3%,-5.2%,?
O=C(Nc1ccccc1)NC1CCN(Cc2nnnn2C2CCCCC2)CC1,>57,1.0%,14.3%,-5.2%,-3.6%,>76.9
O=C(c1csnn1)N1CCC2(CCCN(Cc3cc(C(F)(F)F)cc(C(F)(F)F)c3)C2)CC1,nt,nt,14.2%,-10.2%,7.1%,nt
COc1cccc(C2=CC(c3ccc(C)cc3)n3ncnc3N2)c1 (centres undefined),nt,?,30.9%,-6.2%,15.8µM*,>76.9
CC1/C=C/C=C/C=C/C=C/C=C/C=C/C=C/C(OC2OC(C)C(O)C(N)C2O)CC2O[C@@](O)(CC(O)CC(O)C(O)CCC(O)CC(O)CC(=O)OC(C)[C@H](C)C1O)CC(O)C2C(=O)O (some centres undefined),nt,nt,31.0%,nt,nt,nt
CC(C)c1ccc(S(=O)(=O)N2CCN(C(=O)c3cccc(F)c3)CC2)cc1,>57,?,11.0%,11.3%,20µM*,15.2*
COc1ccc(-n2c(=O)c(-c3cn(C)c4ccccc34)nc3cnc(N4CCOCC4)nc32)cc1,nt,?,68.8%,-0.6%,?,nt
SMILES,PK Bst,TSHR agonist,USP2a inhib,UbGFP stabilizer,HEK293 cAMP ctrl,GBA mod
COc1ccc(C(=O)N2CCC3(CCCN(c4ccncc4)C3)CC2)cc1,nt,?,5.0%,7.6%,12.6µM*,nt
O=c1c(-c2cc(F)cc(F)c2)nc2cnc(N3CCNCC3)nc2n1Cc1cccs1,nt,3.1%,39.8%,8.6%,-6.8%,nt
COc1ccccc1CNc1ncnc2ccc(-c3ccccc3OC)cc12,nt,12.6µM*,169.4%,-4.3%,20.1%,nt
COc1ccc(C(=O)OCCN2C(=O)c3ccccc3C2=O)cc1,nt,20.2%,nt,nt,11.1%,nt
O=C(Nc1cccnc1)c1cn(-c2ccccc2)nc1-c1cccs1,10.2*,7.6%,31.1%,-1.8%,-1.6%,>76.9
COc1ccccc1-c1nccc(NCc2cnc(C)cn2)n1,nt,5.3%,-14.9%,2.8%,9.9%,nt
Cn1c(=N)n(CC(=O)C(C)(C)C)c2ccccc21,>57,15.7%,-1.9%,-2.3%,28.8%,13.1*
CC[C@H](NC(=O)c1c(C)c(-c2ccccc2)nc2ccccc12)c1ccccc1,nt,?,23.2%,4.1%,15.8µM*,nt
O=C(Nc1ccccc1)N1CC2(CCN(C(=O)c3cc(C(F)(F)F)cc(C(F)(F)F)c3)CC2)C1,nt,28.3%,64.1%,-5.4%,21.4%,nt
COc1ccc(C(=O)/C=C/Nc2cccc(C)n2)cc1OC,0.632*,nt,nt,nt,nt,nt
Cc1ccc(C(=O)Nc2ccccc2N2CCOCC2)c(C)c1,nt,1.3%,nt,nt,6.6%,nt
Cc1ccccc1Cn1cc(S(=O)(=O)CC(=O)N2CCCCC2)c2ccccc21,>57,?,-1.7%,4.4%,31.6µM*,>76.9
COc1ccc(-c2cc3ccccc3n2CC(O)CNC(CO)(CO)CO)cc1 (centres undefined),>11.4,-7.3%,7.9%,3.0%,-2.6%,14.2*
COCCn1c(=O)c(C)nc2cnc(Oc3ccc(OC)cc3)nc21,nt,?,18.3%,-1.1%,31.6µM*,nt
Cc1cc(OCC(=O)Nc2ccc3c(c2)OCCO3)ccc1Cl,>11.4,?,-1.6%,-1.7%,0.251µM*,>76.9
O=C(O)c1ccc(NS(=O)(=O)Cc2ccccc2)cc1,nt,-5.2%[11.4 µM],nt,2.9%[9.17 µM],16.0%[11.4 µM],nt
O=C(c1cc(C(F)(F)F)cc(C(F)(F)F)c1)N1CCC2(CC1)CCN(c1ccccn1)CC2,nt,?,28.3%,-10.2%,15.8µM*,nt
O=C(NCc1nc2ccccc2[nH]1)c1cccs1,nt,?,nt,8.9%,5.01µM*,nt
O=C(c1cc(C(F)(F)F)cc(C(F)(F)F)c1)N1CCC2(CC1)CCN(c1ncccn1)CC2,nt,-3.6%,59.1%,-8.7%,5.2%,nt
COCC(=O)N1CCC2(CC1)CN(c1ccccn1)C2,nt,?,-0.4%,-16.1%,15.8µM*,nt
CCOC(=O)CNC(=O)Nc1nnc(-c2ccc(OCC)cc2)o1,nt,?,1.1%,-6.2%,?,>76.9
CCC(C)N1CC(O)=C(c2nc3ccccc3[nH]2)C1=N (centres undefined),nt,-3.0%,-11.0%,0.9%,8.9%,nt
CCCC(c1nnnn1Cc1ccc(OC)cc1)N1CCN(c2ccccc2OC)CC1 (centres undefined),>57,?,-4.5%,3.4%,25.1µM*,i
CC(=O)NCCNc1nc(-c2ccccc2Cl)nc2ccccc12,nt,10.1%,-14.6%,-5.9%,8.6%,nt
